Reference: PubChem BioAssay AID743279 (National Center for Advancing Translational Sciences (NCATS), 2014)
Hit rate of the full screen: of about 360,000 compounds, about 17,000 (4.7%) were called active. Not shown: some 5% with an inconclusive outcome. Rule as the data show it: active = activity change below about -50%; inconclusive = mostly about -30% to -49%; inactive = weaker than that. The entries come from a sample that favours actives as a whole.

Test: qHTS for Inhibitors of Inflammasome Signaling: IL-1-beta AlphaLISA Primary Screen
Conditions: THP-1 LPS/ATP IL-1B secretion, 16 h; at 57.5 µM, hits give low values
Text: Inflammasomes are a set of intracellular multi-protein complexes that enable autocatalytic activation of inflammatory caspases and drive the innate immune response to counter harmful agents. […] A qHTS assay, based on AlphaLISA technology, was developed to screen the Molecular Libraries Small Molecule Repository (MLSMR) to look for novel inflammasome inhibitors. The assay detects IL-1B using AlphaLISA anti-IL-1B acceptor and donor beads. A decreased emission signal, indicating reduced IL-1B secretion, is the desired outcome for this assay. NIH Chemical Genomics Center [NCGC] NIH Molecular Libraries Probe Centers Network [MLPCN] MLPCN Grant: MH095513 Assay Provider: Shyam Biswal Ph.D., Johns Hopkins University Immunity. 2012 Jul 27;37(1):85-95. PMID: 22819042 [2] Curr Pharm Des. 2012;18(16):2320-8. PMID: 22390695
Three microliters containing 3000 THP-1 cells were dispensed into the wells of solid, white, tissue culture treated Greiner 1,536-well plates. Library compounds and positive control, Glyburide, were pin-transferred (23 nL) by a Kalypsys pin-tool equipped with a 1,536-pin array, resulting in final compound concentration ranges of 2.5 nM to 57.5 uM. After 1 hr of cell culture incubation (37 °C, 5% CO2), 1 microL of 1 microg/mL lipopolysaccharide (250 ng/mL, final) and 5 mM ATP (1.25 mM, final) were added to stimulate the cells. After 16 hr of cell culture incubation with the compounds, 1.5 uL of anti-IL-1B acceptor beads (6 ug/mL, final) and biotinylated antibody (0.6 nM, final) were added to the plate, followed by a 1 hr incubation at ambient temperature. To detect the secreted IL-1B, 1.5 uL of AlphaLISA SA-Donor beads (24 ug/mL, final) were added, followed by 30 min of incubation in the dark at ambient temperature. The AlphaLISA signal was read by a PerkinElmer EnVision plate reader with an ultrasensitive luminescence detector and 1536 Plate HTS AlphaScreen aperture (excitation of 680nm and emission of 615nm).
% is scaled to controls: 0 for no effect and ±100 for the full control effect.

Activity change, active:
O=C(CCN1CCc2ccccc2C(O)(c2ccccc2)C1)c1ccc2c(c1)OCCO2 (stereo not drawn) -101%
COc1cccc(CN(C)CC2CCCN(CCc3ccc(Cl)cc3)C2)c1OC (stereo not drawn) -90.5%
Cn1cc([N+](=O)[O-])c(C(=O)Nc2ccc3c(c2)OCCO3)n1 -66.8%
O=C(CCl)Nc1cccc(CP(=O)(c2ccccc2)c2ccccc2)c1 -99.8%
Cc1ccccc1C#CC1=CC(=O)CC(C)(C)C1 -52.1%
[O-][n+]1onc2c1CCc1[nH]c(-c3ccccc3)nc1-2 -66.3%
CCN(CC)CCOc1ccc2c(c1)C(=NNC(=O)c1ccccn1)c1cc(OCCN(CC)CC)ccc1-2 -56.2%
CC(C)C[C@@H](COCc1ccc(Cl)cc1)N1CCN(C(=O)c2ccc(Cl)cc2Cl)CCC1=O -52.8%
O=C(C[n+]1ccc2c(c1)nnn2-c1ccccc1)c1ccc(Cl)cc1 -56.5%
Fc1ccc2[nH]c3c(N4CCSCC4)ncnc3c2c1 -62%
CCN(CC)P(=O)(Nc1ccc(SC(F)F)cc1)c1ccc(N(C)C)cc1NC(=O)c1ccco1 (stereo not drawn) -50.2%
Cc1cccc(C)c1N1CCN(S(=O)(=O)N2CCCCC2)CC1 -53.3%
COc1cccc(-n2cc(C(=O)O)c3ccccc3c2=O)c1 -59.6%
CC(C)(C)C1C/C(=C/c2ccco2)C(=O)/C(=C/c2ccco2)C1 (stereo not drawn) -67.3%
CN1c2ccc(C=O)c3c(C=O)ccc(c23)N(C)C1(C)C -96.3%

Activity change, inactive:
O=S(=O)(c1ccccc1)c1nc(-c2ccccc2)oc1NCCCN1CCOCC1
CC(Nc1nc(N2CCOCC2)nc2ccccc12)c1ccccc1 (stereo not drawn) 0%
CCOc1ccc(Cl)cc1-c1cc(C(=O)NCc2cccs2)[nH]n1 -22.8%
Cc1nnc(SC(C)C(=O)c2c[nH]c3ccccc23)n1C1CC1 (stereo not drawn) 0%
COc1ccccc1NC1=NC(c2ccc(Cl)cc2)N=C(N)N1 (stereo not drawn) -13.3%
Cc1c(C(=O)NCC(c2ccco2)N2CCCC2)oc2ccc(Cl)cc12 (stereo not drawn) -25.2%
Cc1cc(C(=O)NC2CCCc3c2cnn3-c2cccc(C)c2C)c(C)o1 (stereo not drawn) -7.02%
O=c1cc(N2CCCCC2)c(-c2ccccc2)nn1Cc1cccc(F)c1 -2.53%
O=C(O)c1cccc2c1C(=O)N(C1CCCC1)C2 -1.11%
Cc1nc2ccccc2nc(C)c1=NOCc1ccc(Cl)cc1Cl 0%
C=CCNc1cnn(-c2ccc(C)cc2)c(=O)c1Cl -16.2%
COc1ccc(CCCNC(=O)C2Cc3c(-c4cccc(C(N)=O)c4)ccnc3O2)cc1 (stereo not drawn) 34.7%
CC(=O)c1cccc(-c2cnc3c(NC=O)cc(-c4ccc(N(C)C)cc4)cn23)c1 51.7%
O=S(=O)(NCCCc1ccccc1)c1ccc(Br)cc1 8.22%
C[C@@H]1CN([C@H](C)CO)S(=O)(=O)c2ccc(C#CC3CCCCC3)cc2O[C@H]1CN(C)C(=O)Cc1ccncc1 -1.14%
c1ccc(C(=NNc2nc3ccccc3s2)c2ccccn2)cc1 -21.7%
O=C(C=CC(=O)Nc1ccc(F)cc1F)Nc1ccc(F)cc1F 36.7%
O=[N+]([O-])c1ccc(N2CCOCC2)cc1 -12%
CC(C)(C)N1CC(c2nc3ccccc3n2Cc2ccc(F)cc2)CC1=O (stereo not drawn) -16.1%
CCN1C(=O)C(CC(=O)Nc2cc(C)ccc2C)SC1=Nc1ccc(S(N)(=O)=O)cc1 (stereo not drawn) -5.39%
O=C(N/N=C\c1ccc(Br)cc1)c1ccc(Cn2cccn2)o1 -3.71%
C/C(N)=C(/C#N)C(=O)COC(=O)CNS(=O)(=O)c1ccc(C)cc1 -8.82%
C=CCN1C=C(C(=O)c2ccccc2)C(=O)CC1 14%
O=C(NCCc1ccc(F)cc1)c1n[nH]c2ccccc12 29.4%
COc1ccc(CCNC(=O)C(Sc2ccccn2)c2ccccc2)cc1OC (stereo not drawn) -6.65%
CCOC(=O)[C@H]1[C@H]2COc3ccc(Br)cc3[C@@H]2N2C(=O)CN(C)C(=O)[C@@]12C 19.3%
NC(=O)c1ccc(NC(=O)COC(=O)c2ccc([N+](=O)[O-])cc2)cc1 3.51%
Cc1cccc(C2c3c(n(C)c(=O)n(C)c3=O)N=C3c4ccccc4C(=O)C32)c1 (stereo not drawn) 13.5%
CCCNC(=O)C1(C)CCN(Cc2csc(-c3ccc(Cl)cc3)n2)C1 (stereo not drawn) -26.3%
COc1cccc(C2c3[nH]c4ccccc4c3CCN2Cc2cccc(C)n2)c1 (stereo not drawn) -5.35%
Nn1c(SCC(=O)Nc2nccs2)nncc1=O 9.24%
COc1cccc(NC(=O)CCc2nnc3ccc(N4CCC(C)CC4)nn23)c1 -6.48%
CC(=O)Nc1cccc(-c2cc(NC(C)=O)c3ncc(-c4ccccc4)n3c2)c1 12.6%
CC(=O)NC(c1ccccc1)c1nc(-c2ccccc2C)cs1 (stereo not drawn) 0.953%
Clc1ccc(Nc2ccc3ccccc3n2)cc1 -15.6%
CCOc1cc(/C=N/O)ccc1OCc1ccccc1F -8.72%
CC1C(=O)N(Cc2cn(CC3CCCCC3)nn2)CCS(=O)(=O)N1Cc1ccc(-c2cccc(N(C)C)c2)cc1 (stereo not drawn) 0%
O=c1c(-c2ccc(Cl)cc2)[n+]([O-])c2ccccc2n1OCc1nc2ccccc2[nH]1 14.2%
O=S1(=O)CC(N2CCN(Cc3ccccc3F)CC2)CN1Cc1cn(Cc2cccc(C(F)(F)F)c2)nn1 (stereo not drawn) -6.73%
O=C1NC[C@H](Cc2ccc(O)cc2)N(C[C@H]2CCCN2C[C@H](Cc2ccccc2)N2C[C@H](Cc3ccccc3)N(CCc3ccccc3)C(=O)C2=O)C1=O -12.9%
CCn1nc(C)c(/C=N/NC(=O)Cc2ccc(Cl)cc2)c1C 14.8%
COc1ccc(CCNc2nc3ccc(C)cc3n3cnnc23)cc1OC 13.3%
CCCC(C)n1[nH]c(=O)c2c(C)cc(C)nc21 (stereo not drawn) -13.2%
COC(=O)c1ccc(CN2C(=O)C(Cc3ccccc3)ON=C2c2ncccc2C)o1 (stereo not drawn) 0%
Cc1sc2ncnc(N3CCC(C(=O)NNC(=O)c4ccc(F)cc4)CC3)c2c1C -23.3%
O=C(NNC1=C(C(=O)C(F)(F)F)CCC1)c1ccncc1 28.1%
COc1ccc(/C=N/Nc2cc(N3CCOCC3)nc(C)n2)c(OC)c1 -8.96%
CC(NC(=O)CCC(=O)N1CCN(S(=O)(=O)c2ccc(Cl)cc2)CC1)c1ccccc1 (stereo not drawn) 45.7%
COc1cc(NC(=O)C2CCN(c3cnccn3)CC2)cc(OC)c1 -9.18%
Cc1ccccc1CN1C(=O)CSCC1(C)C(=O)Nc1c(C)cccc1C (stereo not drawn) -3.26%
S=c1[nH]nc(-c2cccs2)n1/N=C/c1cccs1 2.13%
O=C(/C=C/c1ccc(F)cc1)NC(=S)NNC(=O)c1cccnc1 20.7%
O=C(NC(=S)Nc1ccc(Cl)cc1Cl)C1CC1 19.2%
CS(=O)(=O)N1CCCC(C(=O)Nc2ccccc2C(F)(F)F)C1 (stereo not drawn) 8.14%
COc1ccc(OC)c(-n2cc3c(=O)n(C)c(=O)n(C)c3c2)c1 33%
COc1cccc(/C=C2\C=C(c3ccc(C)cc3)OC2=O)c1OC(C)=O -5.9%
O=C(C1CC1)N1N=C2CCCCC2C1(O)C(F)(F)F (stereo not drawn) -13%
Cc1c(NC(=O)Nc2ccccc2Cl)sc(=S)n1C -4.03%
C#Cc1ccc(NC(=O)C2(C)CCN2C(=O)Cc2ccc(-c3ccccc3)cc2)cc1 (stereo not drawn) -2.2%
C=CCN(N=Nc1cccc([N+](=O)[O-])c1)c1cccc([N+](=O)[O-])c1 -16.1%
CC(=O)c1cccc(-c2cnc3c(NC=O)cc(-c4ccccc4Oc4ccccc4)cn23)c1 98.2%
CN1CCN(C(=O)c2ccc(-c3cc4nc(NCc5cccnc5)n(C)c(=O)c4s3)cc2)CC1 -15.2%
COc1cc(NC(=O)CSc2ccc(-c3cccnc3)nn2)cc(OC)c1 -13.8%
COCCNC(=O)c1cc2c(Br)ccc(Br)c2nc1N -2.49%
COc1ccc2[nH]c(C(=O)N/N=C/c3cc(OC)c(OC)c(OC)c3)cc2c1 -6.28%
CCC(C)N(C(=O)CSc1nnnn1-c1ccccc1OC)C1CCS(=O)(=O)C1 (stereo not drawn) -14.9%
O=C1NC(Cc2ccccc2)c2nc3ccc(Br)cc3c(=O)n2-c2cc3ccccc3cc21 (stereo not drawn) -12%
CCN(CC)CCN(C(=O)c1cccc([N+](=O)[O-])c1)c1nc2ccc(OC)cc2s1 -20.4%
